The full list was thinned out, with hits kept by preference.
NPSR antag: antagonists of human neuropeptide S receptor cAMP signaling. Q6W5P4. CHO-NPSR cells, cAMP TR-FRET, antagonist mode. Potency, µM (doses to about 38.3 µM), for inactives: top-dose activity change, negative = inhibition, actives largely listed as inhibitors. 220,000 tested, 1% active. AID 1461; also: nearly all actives have a fitted effect of over 50% in size
Target sequence (Q6W5P4 whole entry, looked up): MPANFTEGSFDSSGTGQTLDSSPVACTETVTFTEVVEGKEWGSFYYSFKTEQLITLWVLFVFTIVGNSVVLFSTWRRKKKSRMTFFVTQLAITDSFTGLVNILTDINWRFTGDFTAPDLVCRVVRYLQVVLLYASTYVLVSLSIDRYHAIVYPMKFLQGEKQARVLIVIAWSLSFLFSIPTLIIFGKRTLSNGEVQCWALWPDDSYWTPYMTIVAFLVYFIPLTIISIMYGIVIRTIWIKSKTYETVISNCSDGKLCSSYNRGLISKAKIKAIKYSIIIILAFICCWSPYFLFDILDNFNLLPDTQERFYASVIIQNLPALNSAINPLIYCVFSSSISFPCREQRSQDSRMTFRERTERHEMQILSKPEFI
MBNL1-CUG inh: blocks human MBNL1 binding to CUG repeat RNA; Potency, µM (series often up to 57.5 µM), without a hit: at the highest dose activity change, negative = inhibition, usual class: inhibitors; 280,000 tested, 0.036% active; TR-FRET MBNL1-His/biotin-(CUG)12 binding, 665/545 ratio; active = well fitted inhibition curve with a large enough effect in the signal ratio, with a control signal flat, not every such curve was filed as active; inconclusive = small, poorly fitted or top-dose-only effect, or effect the other way, or a change in a side signal; inactive = no such curve, though single readings can be large or run the other way; the % refers to the signal ratio
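Compound titration spanned 92 nM–58 uM against the MBNL1-His/biotin-(CUG)12 complex. After 60 min at room temperature with 5 nM streptavidin-XL665 and 0.055 ng/ul terbium anti-His, ratiometric 665/545 nm emission (Ex 340 nm) normalized to controls.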
RGS12 GoLoco inh: RGS12 GoLoco-Gai1 interaction inhibition | Gai1:RGS12 GoLoco peptide FP, rhodamine, 10 min | 230,000 tested, 0.44% active | Potency, µM (titrated, usually from 61.6 µM), for the others: top-dose activity, negative = inhibition, hits mostly inhibitors | P63096; active = well fitted inhibition curve with a large enough effect, not every such curve was filed as active; inactive = no such curve, though single readings can be large or run the other way; also: nearly all actives have a fitted effect of over 30% in size
Target sequence (P63096 whole entry, looked up): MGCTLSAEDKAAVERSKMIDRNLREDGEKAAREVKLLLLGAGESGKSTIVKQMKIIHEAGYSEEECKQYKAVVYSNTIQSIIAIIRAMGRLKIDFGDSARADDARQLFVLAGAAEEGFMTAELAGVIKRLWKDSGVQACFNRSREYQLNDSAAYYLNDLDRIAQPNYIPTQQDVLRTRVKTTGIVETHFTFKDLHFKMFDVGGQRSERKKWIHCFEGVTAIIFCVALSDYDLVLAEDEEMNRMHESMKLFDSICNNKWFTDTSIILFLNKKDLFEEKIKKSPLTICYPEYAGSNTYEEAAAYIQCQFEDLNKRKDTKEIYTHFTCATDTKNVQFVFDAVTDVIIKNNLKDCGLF
Tb PFK block: T. brucei PFK enzyme inhibition. O15648. T. brucei PFK, ADP-Glo luminescence. Potency, µM (series often up to 57.5 µM), for the others: at the highest dose activity, negative = inhibition, most hits filed as inhibitors. 330,000 tested, 0.17% active. AID 485367;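 also: 0% = uninhibited 1x PFK enzyme wells and -100% = no-enzyme wells; nearly all actives have a fitted effect of over 60% in size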
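Luminescent ADP detection (ADP-Glo, two-step: ATP depletion then ADP-to-ATP conversion for luciferase) reported PFK activity after 45 min room-temperature reaction of 1.25 nM enzyme with 0.5 mM F6P and 0.1 mM ATP at pH 8.0.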
IMPase Li cell: IMPase inhibition in cells with lithium potentiation; CHO-M1 cells, IP1 TR-FRET (IP-One), carbachol + lithium; Potency, µM (doses to about 59.4 µM), for inactives: at the highest dose activity, negative = IMPase inhibition, actives largely listed as inhibitors; 210,000 tested, 0.35% active; AID 1457;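 also: IP1 builds up when IMPase is blocked and the TR-FRET signal falls; plate controls were basal vehicle for no effect and high inhibitor control for full effect; nearly all actives have a fitted effect of over 50% in size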
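Test compounds were applied to CHO-M1 cells previously cultured for 16–30 h at 2000 per well. A small lithium amount accompanied them; after 30 min at 37C, IP1 was quantified by TR-FRET.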
An asterisk follows results filed as active; ? = inconclusive; / = no result given; [ ] = dose if it differs, or a comment. Unless noted, calls follow the shape of the dose curve; as a rule, active = well fitted curve in the direction sought with a large enough effect; inconclusive = small, poorly fitted or top-dose-only effect, or another doubt; inactive = no such curve, though single readings can be large; an effect the other way counts as inactive or inconclusive. Unless noted, % is scaled to controls: 0 for no effect and ±100 for the full control effect; potency is read from the fitted curve at half-maximal effect.

SMILES | NPSR antag | MBNL1-CUG inh | RGS12 GoLoco inh | Tb PFK block | IMPase Li cell
COC(=O)CCCCCc1ccc(C(C)=O)s1 | 13%[46.1 µM] | -2% | -7% | -6% | 10µM*
CCc1ccc2c(c1)/C(=C/C(=O)c1cccs1)C(=O)N2 | 10µM* | 1% | 4% | -12% | 0%[38.3 µM]
CC(C)[C@H](NC(=O)OC(C)(C)C)c1nnc(S(=O)(=O)Cc2c(F)cccc2Cl)o1 | 13µM* | -9% | -23% | -2% | 48%[38.3 µM]
COc1cc2c(cc1OC)C(c1ccccc1)=NCC2 | 17% | ? | 4% | 0% | 8%
CSCCC(Nc1ncnc2ccc(Br)cc12)C(=O)O (stereo not drawn) | ? | 19% | 0% | 4% | 10µM*
CCOC(=O)c1c(CSc2ccccc2)n(C)c2cc(Br)c(O)c(CN(C)C)c12 | 32%[7.67 µM] | / | 22µM* | 1% | /
Cc1cccc(N2CCN(Cc3ccc([N+](=O)[O-])o3)CC2)c1C | / | ? | / | 2% | /
CC1CCCN(C(=O)CSc2nc3ncccc3[nH]2)C1 (stereo not drawn) | -4% | -6% | -29% | 1% | -1%
c1cncc(-c2cccnc2)c1 | -2%[46.1 µM] | 0% | 8% | 1% | 14µM*
CCOC(=O)c1c(-c2ccc(C)s2)csc1NC(=O)c1ccco1 | 7.9µM* | 9% | 2% | -2% | ?
Cn1cccc1C(=O)N1CCC[C@@]2(CCN(Cc3cc(C(F)(F)F)cc(C(F)(F)F)c3)C2)C1 | / | / | 8% | / | 24%
Cc1ccc(S(=O)(=O)N2CCN(C(=O)c3cc(C4CC4)nc4c3cnn4C(C)C)CC2)cc1 | / | / | / | 2% | /
Cc1ccccc1-c1n[nH]c(=S)o1 | ? | 112% | -1% | 0% | 10µM*
Cc1[nH]c2ccccc2c1/C=C/c1cc[n+](C)cc1 | 10µM* | ? | 2.8µM* | -2% | 42%[38.3 µM]
CCOC(=O)c1cnc2ccc(C(=O)OC)cc2c1Nc1cccc(C(=O)O)c1 | 0% | 1% | 1% | 1% | 9%
COCCN1C(=O)/C(=C/c2ccc(OCc3ccc(C(=O)O)cc3)c(OC)c2)SC1=Nc1ccccc1 | 13µM* | 8%[11.5 µM] | 5% | 0% | 7%
Cc1c(Cc2ccccc2)c(=O)oc2cc(OCC(=O)NCc3ccccn3)ccc12 | / | 8% | / | -1% | /
O=C(COC(=O)c1ccc(Cl)c(S(=O)(=O)N2CCc3ccccc3C2)c1)Nc1ncc(Cl)cc1Cl | -5% | / | 57% | 0% | -4%
COc1cccc(Cn2nnc(C(=O)Nc3ccc(C)cc3)c2N)c1 | -29%[46.1 µM] | 5% | 3% | 4% | ?
CCN(CC)S(=O)(=O)c1cccc(NC(=O)Nc2cccc(C(F)(F)F)c2)c1 | 10µM* | -22% | -20% | -2% | 60%[38.3 µM]
CN(C)/C=C1\C(=O)ON=C1c1ccccc1 | 3% | / | 4% | -3% | 2%
N#Cc1cc(-c2ccc(Cl)cc2)cnc1Sc1ccc(F)cc1 | -9%[46.1 µM] | -1% | 4% | 0% | 25µM*
CC(C)c1ccc(C2C(C#N)=C(N)N3C(=C2C#N)Sc2ccccc23)cc1 (stereo not drawn) | 7.9µM* | 122% | 8% | 0% | -14%[38.3 µM]
COc1ccc(C2c3c(ncn(CCCO)c3=N)Oc3ccc4ccccc4c32)cc1 (stereo not drawn) | ? | -8% | 25% | 1% | /
FC(F)(F)c1cccc(-c2nc3nc(Cl)c(Cl)nc3[nH]2)c1 | 6.3µM* | -3% | 12%[14.2 µM] | -26% | 9%
SMILES | NPSR antag | MBNL1-CUG inh | RGS12 GoLoco inh | Tb PFK block | IMPase Li cell
CCCCN(CC)S(=O)(=O)c1ccc(C(=O)N(CCCN(C)C)c2nc3cc(C)cc(C)c3s2)cc1 | 10µM* | 0% | -3% | -1% | 15%
CCN1C/C(=C/c2cccc([N+](=O)[O-])c2)C(=O)/C(=C/c2cccc([N+](=O)[O-])c2)C1 | 2.5µM* | 25% | 2% | 5% | 14%
C[n+]1cccc(C(=O)NCC2CCCO2)c1 (stereo not drawn) | 4% | 0% | 1.8µM* | 0% | -1%
CC(C)OCCCNC(=O)c1cc(S(=O)(=O)N2CCc3ccccc32)cn1C | / | -1% | / | -1% | /
C(=N\Nc1cc(N2CCCCC2)ncn1)/c1ccco1 | / | 18% | / | -1% | /
COc1cc(C2C(C(=O)c3ccco3)=C(O)C(=O)N2Cc2ccccc2)ccc1O (stereo not drawn) | / | 16% | / | -6% | /
CN(C)Cc1ccccc1-c1cc(-n2ccnc2)ncn1 | / | / | -7% | / | 2%
Cc1ccc(-c2nc3cc(NC(=O)C(C)C)ccc3o2)cc1 | ? | -2% | 4% | 6% | -13%[38.3 µM]
O=C(CCc1nnc2ccc(NCc3ccco3)nn12)Nc1ccc(F)cc1 | / | 4% | / | -1% | /
O=C(CSc1nc2[nH]ncc2c(=O)[nH]1)Nc1cccc(Cl)c1 | / | / | / | -1% | /
COc1ccc(-c2nnn(CC(=O)N(CCCN3CCOCC3)C(C(=O)NC3CCCC3)c3ccco3)n2)cc1 (stereo not drawn) | 58% | 3% | 15% | -1% | 1%
O=C(Cn1c2[n+](c3ccc(C(F)(F)F)cc31)CCCCC2)Nc1ccccc1 | 12% | / | 3.2µM* | 0% | 8%
CC1(C)O[C@@H]2C[C@H]3[C@@H]4CCC5=CC(=O)CC[C@]5(C)[C@@]4(F)[C@@H](O)C[C@]3(C)[C@]2(C(=O)CCl)O1 | / | / | / | 1% | /
O=[N+]([O-])c1ccc(CNc2cccc(Cl)c2)s1 | / | ? | / | 7.6µM* | /
Oc1cncc(-c2cccnc2)c1 | / | / | / | -1% | /
Cc1cc(CN2CCN(CCC#N)CC2)c(O)c(C2(C)CCCCC2)c1 | 10µM* | 3% | 13% | 0% | 22%[38.3 µM]
Cc1c(C)n(Cc2ccccc2)c2ccc(C(=O)OCCN(C)C)cc12 | 51% | 8% | 9% | -1% | 9%
O=C(NCCN1CCN(c2ccccc2)CC1)c1ccc2c(c1)[nH]c(=S)n1c3ccccc3nc21 | -25% | 5% | 1% | -3% | 10µM*
CC(C)(C)C(=O)Nc1sc(-c2ccccc2)cc1C(=O)O | 13µM* | 34% | 5% | -2% | /
CC(=O)CSc1nc(-c2cccs2)c(C#N)c(=O)[nH]1 | ? | 57% | 23% | 0% | 7.9µM*
Oc1ccc(COc2cccc3ccccc23)c2cccnc12 | / | / | / | -4% | /
NCCC[C@@H](CC(=O)N[C@@H]1CCCC[C@H]1C(=O)N[C@H](CC(=O)N[C@@H](CCC(=O)O)CC(=O)O)Cc1c[nH]c2ccccc12)NC(=O)C[C@H](CO)NC(=O)[C@@H]1CNCC[C@H]1N | / | / | -3% | / | 13%
O=C(COC(=O)CCNS(=O)(=O)c1ccccc1F)Nc1nnc(-c2ccccc2)o1 | / | / | / | 0% | /
CSc1nc(N)nc(SCC(=O)c2ccccc2)c1C#N | -20%[46.1 µM] | 73% | 6% | 1% | 18%[38.3 µM]
CC(C)Oc1ccc(/C(O)=C2/C(=O)C(=O)N(CCCn3ccnc3)C2c2cccnc2)cc1 (stereo not drawn) | 10%[46.1 µM] | 13% | / | -13% | /
